Screens (PubChem BioAssay)
MCF10A rerep: A quantitative high throughput screen for small molecules that induce DNA re-replication in MCF 10a normal breast cells | 350,000 compounds, 2.9% hits | MCF 10A DNA re-replication, Hoechst nuclear intensity, 48 h | AID 624296, 2012 | Potency, µM (titrated, usually from 46.1 µM), hits mostly activators; note: nearly all actives have a fitted effect of over 50% in size
KB-3-1 tox: qHTS assay for MDR1-selective chemotherapeutics: Primary screen using the parental adenocarcinoma cell KB-3-1. 400,000 compounds, 1.4% hits. KB-3-1 viability, CellTiter-Glo ATP luminescence, 72 h. Potency, µM (top dose mostly 46.1 µM), actives largely listed as cytotoxic; note: nearly all actives have a fitted effect of over 60% in size
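Multi-concentration cytotoxicity screen in KB-3-1 cells grown in DMEM lacking phenol red with 10% FBS. After 72 h at 37 °C with compound, ATP-dependent luminescence was recorded.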
KCNH2 3.1 block: qHTS for Inhibitors of KCHN2 3.1: Mutant qHTS; 340,000 compounds, 0.95% hits; activity change, % (tested at about 1.8 µM); U2OS KCNH2 3.1, thallium flux FluxOr; active compounds read low; AID 720553, 2013; Potassium voltage-gated channel subfamily H member 2, brain isoform KCNH2 3.1 (human);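 active = maximum activity change below -70%; inconclusive = maximum activity change from -70% to -50%; inactive = maximum activity change above -50%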;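 note: thallium influx rate constant from kinetic fluorescence after stimulation buffer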
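Kinetic fluorescence (2 min after stimulation buffer) measures Tl+ influx through KCNH2 3.1 expressed by viral transduction in U2OS cells; the rate constant is normalized against DMSO controls serving as positive and negative references.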
KCNH2 WT inh: qHTS for Inhibitors of KCHN2 3.1: Wildtype qHTS; 340,000 compounds, 0.37% hits; U2OS, BacMam KCNH2, thallium flux FluxOr; active compounds read low; activity change, % at 1.84 µM; Voltage-gated inwardly rectifying potassium channel KCNH2 (Homo sapiens), Q12809;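 active = maximum activity change below -70%; inconclusive = maximum activity change between -70% and -50%; inactive = maximum activity change above -50%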
Target sequence (Q12809 whole entry, looked up): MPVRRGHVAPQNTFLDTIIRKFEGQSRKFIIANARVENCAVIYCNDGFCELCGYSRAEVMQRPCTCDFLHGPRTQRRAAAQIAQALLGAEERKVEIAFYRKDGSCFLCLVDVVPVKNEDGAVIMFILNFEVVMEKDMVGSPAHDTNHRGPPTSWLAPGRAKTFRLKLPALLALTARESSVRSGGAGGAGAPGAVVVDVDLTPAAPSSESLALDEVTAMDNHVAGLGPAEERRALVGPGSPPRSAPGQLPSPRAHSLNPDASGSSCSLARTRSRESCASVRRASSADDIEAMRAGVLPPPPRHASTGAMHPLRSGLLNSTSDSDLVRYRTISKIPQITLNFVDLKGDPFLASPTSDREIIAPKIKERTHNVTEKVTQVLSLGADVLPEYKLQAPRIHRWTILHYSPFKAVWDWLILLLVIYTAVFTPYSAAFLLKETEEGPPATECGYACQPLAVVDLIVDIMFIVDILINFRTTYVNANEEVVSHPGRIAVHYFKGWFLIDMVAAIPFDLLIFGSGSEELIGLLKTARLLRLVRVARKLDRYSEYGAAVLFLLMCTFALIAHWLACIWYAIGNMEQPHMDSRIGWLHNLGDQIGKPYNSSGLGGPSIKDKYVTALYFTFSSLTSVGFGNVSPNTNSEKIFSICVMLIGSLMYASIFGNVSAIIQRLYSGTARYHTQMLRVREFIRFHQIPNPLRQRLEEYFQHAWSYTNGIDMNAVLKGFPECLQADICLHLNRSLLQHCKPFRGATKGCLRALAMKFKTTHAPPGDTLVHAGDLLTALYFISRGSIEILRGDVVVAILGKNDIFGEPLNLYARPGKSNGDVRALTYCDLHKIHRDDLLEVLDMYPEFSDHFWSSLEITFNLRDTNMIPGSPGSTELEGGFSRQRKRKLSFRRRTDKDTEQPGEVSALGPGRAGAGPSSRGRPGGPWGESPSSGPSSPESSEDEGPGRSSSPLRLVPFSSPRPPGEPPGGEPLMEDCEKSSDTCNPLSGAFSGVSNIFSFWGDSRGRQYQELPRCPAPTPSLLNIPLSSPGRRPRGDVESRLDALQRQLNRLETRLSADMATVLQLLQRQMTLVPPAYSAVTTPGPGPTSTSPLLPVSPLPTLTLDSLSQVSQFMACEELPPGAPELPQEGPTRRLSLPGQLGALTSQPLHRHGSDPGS
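U2OS cells were transduced with wild-type KCNH2 virus (2.03 x 10^8 / mL) for 4 h at room temperature, then cultured overnight at 37 C. Thallium flux was read with FluxOr dye. Rate constants were normalized to DMSO controls.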
SW480 rereplic: A quantitative high throughput screen for small molecules that induce DNA re-replication in SW480 colon adenocarcinoma cells. SW480 DNA re-replication, Hoechst DNA content imaging, 48 h. 340,000 compounds, 1.8% hits. Potency, µM (highest dose often 46.1 µM), usual class: activators; note: nearly all actives have a fitted effect of over 55% in size
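Compounds, transferred as 23 nL by pin tool, were incubated with cells for 48 hr; DNA content per nucleus was then quantified by Hoechst staining and fluorescence plate imaging.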
KB-V1 cytotox: qHTS assay for MDR1-selective chemotherapeutics: Primary screen using the drug-selected MDR subline cells KB-V1 | KB-V1 MDR cells viability, CellTiter-Glo, 72 h | Potency, µM (top dose mostly 46.1 µM), usual class: cytotoxic | 400,000 compounds, 3.4% hits | AID 1347076, 2019; note: nearly all actives have a fitted effect of over 60% in size
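qHTS viability screen in drug-selected KB-V1 MDR cells: 72 h compound treatment at 37 degrees C, ATP luminescence end point.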
Hits are given with their value; i = inactive; ? = inconclusive; nt = no result given. A selection: hits, their analogues and other compounds. The true share with any hit is near 7.6%. Unless noted, calls come from the whole dose curve; as a rule, active = well fitted curve in the direction sought with a large enough effect; inconclusive = small, poorly fitted or top-dose-only effect, or another doubt; inactive = no such curve, though single readings can be large; an effect the other way counts as inactive or inconclusive.

SMILES | MCF10A rerep | KB-3-1 tox | KCNH2 3.1 block | KCNH2 WT inh | SW480 rereplic | KB-V1 cytotox
CNC(=O)/C(C#N)=C/c1cn(CC(=O)OC)c2ccccc12 | ? | i | i | i | i | i
Cc1ccc(S(=O)(=O)NCc2ccccc2)cc1C(=O)NC(C)c1ccc(S(N)(=O)=O)cc1 (centres undefined) | i | i | i | i | ? | i
CCc1cccc2c(C(=O)CN3C(=O)NC4(CCCCC4)C3=O)c[nH]c12 | 13µM | ? | i | i | i | ?
CC(C)CCNC(=O)C(c1ccc(O)cc1)N(Cc1ccco1)C(=O)CCC(=O)Nc1nccs1 (centres undefined) | i | i | i | i | i | i
CCn1c(N2CCN(S(=O)(=O)c3ccccc3C(F)(F)F)CC2)nc2ccccc21 | ? | i | i | i | i | 18.4µM
Cc1ccc(C)c(N(C(=O)CNC(=O)c2ccco2)C(C(=O)NCC2CCCO2)c2ccccc2)c1 (centres undefined) | i | i | -75 | i | ? | i
CCOC(=O)c1ccc(NC(=O)Cn2c(=O)cc(C(F)(F)F)c3c(C)nn(C)c32)cc1 | nt | i | nt | nt | nt | i
C[C@H](CO)N1C[C@H](C)[C@H](CN(C)S(=O)(=O)c2ccc(F)cc2)OCc2cnnn2CCCC1=O | nt | ? | i | i | nt | i
COc1ccc(OC)c(/C=C2\SC(=S)N(Cc3cccnc3)C2=O)c1 | 6.51µM | ? | i | i | 16.4µM | 14.6µM
CCC(=O)n1nc(-c2ccccc2)nc1SCC(=O)Nc1ccc(C)cc1 | i | i | i | i | i | 20.6µM
CSCCC(NC(=O)COc1ccccc1)C(=O)N(C)CC(=O)Nc1ccc(Cl)cc1 (centres undefined) | i | i | i | i | i | 3.66µM
CCC1(c2ccccc2)NC(=O)N(CC(=O)N(C)Cc2c(F)cccc2Cl)C1=O (centres undefined) | i | i | i | i | i | ?
COc1ccccc1CC(=O)Nc1ccc2nc(Nc3cccc(Cl)c3)cc(C)c2c1 | nt | i | nt | nt | nt | i
O=C1N=C(N2CCN(c3ccccc3)CC2)S/C1=C\c1cn[nH]c1-c1ccccc1 | i | ? | i | i | i | ?
COc1ccc(Nc2cc(C)c3cc(NC(=O)c4ccccc4Cl)ccc3n2)cc1 | nt | i | nt | nt | nt | 18µM
Cc1cc(OCc2cc(C(=O)N(C)Cc3nonc3C)no2)cc(C)c1Cl | ? | i | i | i | i | ?
Cc1ccc(C(=O)N/C(=C/c2ccc(N(C)C)cc2)C(=O)NCC2CCCO2)cc1 (centres undefined) | i | i | i | i | i | i
CCN(CC(=O)Nc1ccc(NC(C)=O)cc1)C(=O)c1ccccc1CCc1ccccc1 | i | i | i | i | i | ?
O=C(NC(=S)NCC1CCCO1)c1ccco1 (centres undefined) | i | i | i | i | i | i
Cc1sc2ncnc(SCc3ccco3)c2c1C | 15µM | i | i | i | i | i
O=C1CCCC2=C1C1(CCCC1)N=C(Nc1nc3ccccc3s1)N2 | ? | i | i | i | i | i
Cc1cc(C)c(C(=O)/C=C/C=C/c2ccccc2)c(=O)[nH]1 | ? | i | i | i | i | i
COc1c2c(c3c(c1OC)c(=O)c1ccccc1n3C)OCO2 | i | i | i | i | i | 13µM
COc1ccc(N(CN2C(=O)C3CCCCC3C2=O)C(=O)c2ccco2)cc1 (centres undefined) | i | i | i | i | i | i
Cc1ccc(NC(=O)Cc2ccccc2)cc1S(=O)(=O)N1CCOCC1 | i | i | i | i | i | 23µM
SMILES | MCF10A rerep | KB-3-1 tox | KCNH2 3.1 block | KCNH2 WT inh | SW480 rereplic | KB-V1 cytotox
Cc1nc(-c2cc(C#N)c(=O)[nH]c2C)cs1 | i | ? | i | i | i | 4.6µM
O=C(Nc1ccc(-c2nc3ccccc3o2)cc1)c1ccc2c(c1)OCO2 | ? | i | i | i | ? | ?
Cc1cc(C)c(C(=O)/C=C/c2ccc(C(C)C)cc2)c(=O)[nH]1 | 13µM | i | i | i | ? | 16.4µM
CN1CCN(C(=O)CCN2C(=O)/C(=C\c3ccccc3F)SC2=S)CC1 | 23.1µM | ? | i | i | ? | i
O=C(CN1C(=O)C2(SCC(=O)N2c2ccc(F)c(F)c2)c2ccccc21)Nc1cccc(Cl)c1 (centres undefined) | nt | i | nt | nt | nt | ?
O=C(Cc1ccccc1)NN1C(=O)/C(=C/c2ccccc2C(=O)O)SC1=S | i | i | i | i | i | ?
CCOC(=O)c1c(C)[nH]c(-c2csc(C)n2)c1C | i | i | i | i | i | ?
C[C@@H]1CN([C@@H](C)CO)C(=O)CCCn2nncc2CO[C@@H]1CN(C)S(=O)(=O)c1ccccc1F | nt | i | i | i | nt | i
NC(=S)NS(=O)(=O)c1ccc(N)cc1 | i | nt | nt | nt | i | nt
Cc1ccc(CN2CC(C(=O)N3CCN(S(=O)(=O)c4cc(C)ccc4C)CC3)CC2=O)cc1 (centres undefined) | i | i | i | i | i | i
COC(=O)/C=C/C(=O)Nc1cccc(C(F)(F)F)c1 | 23.1µM | i | i | i | ? | i
Cc1cc(/C=C(\C#N)C(=O)NCC2CCCO2)c(C)n1-c1ccc(Cl)cc1 (centres undefined) | i | i | i | i | i | 4.1µM
CN(Cc1ccccc1)C(=O)c1ccc2c(c1)N(Cc1ccc(Cl)cc1)C(=O)c1ccccc1S2=O (centres undefined) | nt | 16µM | nt | nt | nt | ?
CCCCCCc1cc2cc(S(=O)(=O)c3ccc(F)cc3)c(=O)oc2cc1O | 2.3µM | i | i | i | 4.6µM | ?
O=C(N/N=C/C(Br)=C/c1ccccc1)c1cnccn1 | 16.4µM | i | i | i | 3.26µM | i
N=c1c(C(=O)NC2CCCCC2)cc2c(=O)n3ccccc3nc2n1CCc1ccccc1 | 2.6µM | i | -79 | ? | 2.3µM | i
COc1c(/C=N/NC(N)=S)c(C)nn1-c1ccccc1 | i | ? | nt | i | i | 9.2µM
COc1cc(OC)c2c(-c3ccccc3)cc(=O)oc2c1C(CCN1CCCC1)c1ccc2c(c1)OCO2 (centres undefined) | i | i | i | -82 | i | i
Cc1cc(/C=N/NC(N)=S)c(C)n1-c1ccc(Cl)cc1 | 8.2µM | i | i | i | ? | i
CCCNC(=O)C1Cc2cc(S(=O)(=O)N3CCCC3)ccc2N1C(C)=O (centres undefined) | i | i | i | i | i | i
COCC(=O)Nc1ccc(N2CCOCC2)c(S(=O)(=O)Nc2ccccc2OC)c1 | i | ? | i | i | i | ?
CC(=O)c1cc2c(cc1NS(=O)(=O)c1ccccc1Br)OCO2 | i | i | i | i | i | ?
O=C(c1ccc(S(=O)(=O)Cc2ccccc2F)c([N+](=O)[O-])c1)N1CCCC1 | i | i | i | i | i | i
COc1ccc(Cn2c(C)nc3c(c2=O)c2nc4ccccc4nc2n3Cc2ccco2)cc1 | 18µM | ? | i | i | 21µM | ?
